Bioassay records as filed in PubChem BioAssay.
Only some compounds are listed: those with a hit (about 1.6% of all), similar ones and a draw of the others.
KCNQ2 block – KCNQ2 (rat) channel inhibition; 310,000 tested, 1.1% active; B-score at 10 µM; CHO-K1 KCNQ2, FluxOR thallium flux, 20 min; hits give low values; AID 2156; O88943;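 active means fluorescence ratio B-score at most minus 3 library SDs, with starting brightness B-score within 2 library SDs, cut at about -5.5 in these data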
KCNQ2 enhance – enhances the rat KCNQ2 potassium channel. O88943. CHO-K1 KCNQ2, FluxOR thallium flux fluorescence; hits give high values. B-score at 10 µM. 310,000 tested, 0.54% active. AID 2239;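 active means fluorescence ratio B-score at least 3 SD of library B-scores, with initial fluorescence B-score within 3 of them, cut at about 5.3 in these data; same plate scores as AID 2156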;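 further: B-score of peak minus minimum over baseline fluorescence ratio after K+ and Tl+ stimulus; positive B-score means potentiation of KCNQ2 with more thallium influx and brighter signal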
Kir21 confirm – confirmation of mouse Kir2.1 potassium channel inhibitors. 2,300 tested, 41% active. Kir2.1-expressing cells, FluxOR thallium flux fluorescence; hits give low values. Tl flux remaining, % of negative control (hits give low values), % at 10 µM. shares compounds with KCNQ2 enhance;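 active means Primary-screen hit whose thallium flux fell at least 3 control SD below untreated wells in both duplicates, with normal baseline fluorescence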;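 further: 0% = blank wells without stimulus and 100% = stimulated no-compound controls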
Target sequence (P35561 whole entry, looked up): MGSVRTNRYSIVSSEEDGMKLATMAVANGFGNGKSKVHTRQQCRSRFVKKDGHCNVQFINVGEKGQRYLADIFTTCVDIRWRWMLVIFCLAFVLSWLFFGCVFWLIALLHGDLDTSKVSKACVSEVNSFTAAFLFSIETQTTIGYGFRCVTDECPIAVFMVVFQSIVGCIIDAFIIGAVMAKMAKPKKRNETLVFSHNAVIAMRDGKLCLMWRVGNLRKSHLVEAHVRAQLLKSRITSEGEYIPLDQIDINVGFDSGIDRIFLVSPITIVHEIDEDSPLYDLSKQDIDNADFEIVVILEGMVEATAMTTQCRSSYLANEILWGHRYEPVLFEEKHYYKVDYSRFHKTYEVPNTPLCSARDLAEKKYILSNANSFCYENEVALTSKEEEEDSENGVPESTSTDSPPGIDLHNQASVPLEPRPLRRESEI
HEK293 Tl flux – parental HEK293 activity in Kir2.1 inhibitor counter-screen; FluxOR signal as % of negative control (100 = no effect), % at 10 µM; shares compounds with KCNQ2 enhance; 2,300 tested, 19% active; parental HEK293 cells, FluxOR thallium flux fluorescence; 0% = unstimulated blank wells;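 active means dye signal at least 3 control SD above or below untreated wells in both duplicates, raw fluorescence within 3, either direction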;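 further: percent is based on the flux ratio of peak minus minimum fluorescence over baseline F0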
CHO-K1 Tl ctr – counter-screen for KCNQ2 potentiators: effect in parental CHO-K1 cells; shares compounds with KCNQ2 enhance; FluxOR thallium flux fluorescence; zero = vehicle mean+3SD, 100% = vehicle-minus-blank window; activity increase over 3SD of controls, % at 10 µM; 1,200 tested, 43% active;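 active means signal rise of at least 3 SD above the untreated control mean, in both duplicate wells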;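 further: counter screen of KCNQ2 potentiator hits so any rise reflects channel-independent effects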
KCNQ1 sel pot – selectivity of KCNQ2 potentiators: effect on human KCNQ1. shares compounds with KCNQ2 enhance. CHO KCNQ1 stable, FluxOR thallium flux fluorescence; beyond 3SD, as % of vehicle-control signal. activation over 3SD threshold, % at 10 µM. 1,200 tested, 28% active;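 active means fluorescence ratio rise of at least 3 SD of vehicle wells above their mean, in both replicate wells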;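 further: 0% = vehicle mean plus 3 SD and 100% = vehicle minus unstimulated blank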
KCNQ2 pot confirm – confirmation of rat KCNQ2 potassium channel potentiators | shares compounds with KCNQ2 enhance | CHO-KCNQ2 cells, FluxOR thallium flux fluorescence | 1,200 tested, 68% active | potentiation, less the hit threshold, % at 10 µM | AID 2287;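 active means fluorescence ratio rising 3 SD or more over the vehicle control mean in both replicates, plus primary screen hit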;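 further: peak minus minimum thallium fluorescence divided by baseline after K/Tl stimulus; 0% = vehicle mean plus 3 SD and 100% = vehicle minus unstimulated blank difference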
Kir21 spec – tests whether KCNQ2 potentiators also affect mouse Kir2.1 | AID 2345 | HEK293 Kir2.1, FluxOR thallium flux fluorescence | 1,200 tested, 2% active | shares compounds with KCNQ2 enhance | activity over 3SD threshold, % at 10 µM;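 active means fluorescence ratio rise of at least 3 SD above the vehicle-control mean, seen in both replicates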;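 further: 0% = vehicle mean plus 3 SD and 100% = vehicle minus no-stimulus blank window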
KCNQ2 W236L pot – rat KCNQ2 W236L mutant potentiation by KCNQ2 potentiators; CHO KCNQ2-W236L, automated patch clamp current; current increase over 3SD of negative controls (%), hits give high values, % at 25 µM; shares compounds with KCNQ2 enhance; 940 tested, 10% active; AID 2558;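 active means current increase at least 3 SD of the untreated controls above them in both duplicate recordings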
* marks the source's active call; other numbers are inactive results; i = inactive; / = no result given.

SMILES	KCNQ2 block	KCNQ2 enhance	Kir21 confirm	HEK293 Tl flux	CHO-K1 Tl ctr	KCNQ1 sel pot	KCNQ2 pot confirm	Kir21 spec	KCNQ2 W236L pot
Cc1nonc1OCCNC(=O)C12CC3CC(CC(C3)C1)C2	i	13*	i	74%*	74*	-20	-14	-41	/
CCC(C)[C@H](NC(=O)C1CCN(C(=O)[C@H](Cc2ccccc2)NS(=O)(=O)c2ccc(C)cc2)CC1)C(=O)O (stereo not given in full)	i	0.2	/	/	/	/	/	/	/
NC(=O)C1CCN(C(=O)CCSCc2ccc(Cl)c(Cl)c2)CC1	i	/	/	/	/	/	/	/	/
CC1=CCC2C(=O)N(c3ccc(OC(=O)c4ccco4)cc3)C(=O)C2C1 (stereo not given)	i	/	64%*	128%*	/	/	/	/	/
CC(C)C(=O)NC(=S)N(Cc1ccccc1)Cc1ccccc1	i	/	/	/	/	/	/	/	/
O=C(CC(=O)c1cc(Cl)ccc1O)c1ccccc1	i	5.3*	i	130%*	-5	-16	-3	-14	i
Cc1ccc(C(=O)Nc2nc3ccccc3c(=O)s2)cc1	i	6.1*	i	254%*	-14	-15	-2	-17	/
CCCCC(=O)Nc1ccccc1Oc1ccccc1	i	9*	/	/	-10	-17	19*	-81	i
CCCCCOc1ccc(Br)cc1/C(C)=N/NC1=NCCN1	i	/	16%*	i	/	/	/	/	/
O=C(Cn1ncc2c(=O)oc3ccccc3c21)N1CCc2ccccc2C1	i	1.5	/	/	/	/	/	/	/
CNc1ccc(Br)cc(C(=O)/C=C/c2cc(OC)ccc2OC)c1=O	i	/	/	/	/	/	/	/	/
COc1cc(C(=O)N2CCN(C)C(C)C2)ccc1OC1CCN(C(C)=O)CC1 (stereo not given)	i	2.7	/	/	/	/	/	/	/
CCN(CC)S(=O)(=O)c1ccc2c(c1)N(CC(=O)NCCN1CCOCC1)C(=O)CO2	i	0.9	/	/	/	/	/	/	/
O=c1cc(CCl)nc(Cc2c(Cl)cccc2Cl)[nH]1	i	0.2	/	/	/	/	/	/	/
COc1ccc(C(CC(=O)NC(C)c2ccc(-c3ccccc3)cc2)NC(C)=O)cc1 (stereo not given)	i	/	/	/	/	/	/	/	/
COCCn1cc(C(=O)NCc2ccco2)c2c3ccccc3n(C)c2c1=O	i	0.07	/	/	/	/	/	/	/
O=C(Nc1nc(-c2ccc(-c3ccccc3)cc2)cs1)c1cc([N+](=O)[O-])ccc1N1CCOCC1	i	0.52	/	/	/	/	/	/	/
O=C(NCC(c1ccco1)N1CCc2ccccc2C1)c1c(F)cccc1F (stereo not given)	i	0.53	/	/	/	/	/	/	/
Cc1onc(-c2ccccc2)c1CNS(=O)(=O)c1ccccc1[N+](=O)[O-]	i	0.48	60%*	i	/	/	/	/	/
CC1CCCN(C(=O)C(=O)c2cn(CC(=O)N3CCCCCC3)c3ccccc23)C1 (stereo not given)	i	1.6	/	/	/	/	/	/	/
COc1ccc(OC)c(C(=O)NC(CC(N)=O)c2ccc(NCC3CC3)c([N+](=O)[O-])c2)c1 (stereo not given)	i	/	/	/	/	/	/	/	/
Fc1ccc(CN2CCCN(Cc3nc(-c4ccc5c(c4)OCO5)no3)CC2)cc1	i	/	44%*	i	/	/	/	/	/
O=C(Cc1ccc(Cl)cc1Cl)NC1CCCCCC1	i	3	/	/	/	/	/	/	/
CCOC(=O)c1ccc(N2CCOCC2)c(NC(=O)c2ccc3c(c2)OCO3)c1	i	/	/	/	/	/	/	/	/
CC(C)(C)OC(=O)N1CCC[C@H]1c1nnc(SCc2ccc(Cl)cc2)o1	i	/	52%*	68%*	/	/	/	/	/
Cc1ccc(S(=O)(=O)N(C)c2ccc(OC(=O)CN3C(=O)NC4(CCCC4)C3=O)cc2)cc1C	i	/	/	/	/	/	/	/	/
CCCCCNC(=O)c1ccc2c(=O)n(CC3CCCO3)c(=O)[nH]c2c1 (stereo not given)	i	6.1*	i	i	-10	-28	-12	-41	/
CC1=NN(C(=O)c2ccc(Cl)cc2)C(O)(c2ccccc2)C1 (stereo not given)	i	20*	i	i	-14	-7	-2	-40	i
